Screening results deposited in PubChem by National Center for Advancing Translational Sciences (NCATS).
KB-V1 cytotox: KB-V1 MDR subline cytotoxicity; 400,000 compounds, 3.4% hits; KB-V1 MDR cells viability, CellTiter-Glo, 72 h; Potency, µM (top dose mostly 46.1 µM), actives largely listed as cytotoxic; note: nearly all actives have a fitted effect of over 60% in size
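Cells of the MDR subline KB-V1 are plated, dosed with compound at multiple concentrations, and incubated 72 h at 37 degrees C; CellTiter-Glo is then added and luminescence read after 10 min.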
MCF10A rereplic: DNA re-replication induction in MCF 10a cells; MCF 10A DNA re-replication, Hoechst nuclear intensity, 48 h; Potency, µM (titrated, usually from 46.1 µM), most hits filed as activators; 350,000 compounds, 2.9% hits; AID 624296; note: nearly all actives have a fitted effect of over 50% in size
SW480 rerep: inducers of DNA re-replication in SW480 colon cancer cells. SW480 DNA re-replication, Hoechst DNA content imaging, 48 h. Potency, µM (doses to about 46.1 µM), usual class: activators. 340,000 compounds, 1.8% hits. AID 624297; note: nearly all actives have a fitted effect of over 55% in size
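Hoechst fluorescence of nuclei (405 nm excitation, 500-530 nm emission) measured by plate-scanning imager after 48 hr compound exposure at 37 C; re-replication scored as increased number of nuclei with elevated intensity.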
KB-3-1 cytotox: KB-3-1 parental cell cytotoxicity; KB-3-1 viability, CellTiter-Glo ATP luminescence, 72 h; Potency, µM (titrated, usually from 46.1 µM), actives largely listed as cytotoxic; 400,000 compounds, 1.4% hits; AID 1347075; note: nearly all actives have a fitted effect of over 60% in size
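72 h, 37 °C compound treatment of KB-3-1 parental cells; CellTiter-Glo added, 10 min, luminescence read. Data corrected against DMSO-only plates and normalized before curve fitting.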
KCNH2 3.1 inh: KCNH2 3.1 (human) potassium channel inhibition | activity change, % (tested at about 1.8 µM) | 340,000 compounds, 0.95% hits | AID 720553 | U2OS KCNH2 3.1, thallium flux FluxOr; active compounds read low;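 active = maximum activity change below -70%; inconclusive = maximum activity change from -70% to -50%; inactive = maximum activity change above -50%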;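 note: thallium influx rate constant from kinetic fluorescence after stimulation buffer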
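Steps: virus added to U2OS suspension (4 h, RT, dark); medium with 10% FBS added, cells plated, 37 C overnight; FluxOr/Red40 loading buffer 45 min RT; stimulation buffer, 2 min kinetic read; rate constant normalized.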
KCNH2 WT inh: inhibitors of human wildtype KCNH2 potassium channel. AID 720551. 340,000 compounds, 0.37% hits. Q12809. activity change, % at 1.84 µM. U2OS, BacMam KCNH2, thallium flux FluxOr; active compounds read low;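 active = maximum activity change below -70%; inconclusive = maximum activity change between -70% and -50%; inactive = maximum activity change above -50%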
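U2OS cells were transduced with wild-type KCNH2 virus (2.03 x 10^8 / mL) for 4 h at room temperature, then cultured overnight at 37 C. Thallium flux was read with FluxOr dye. Rate constants were normalized to DMSO controls.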
Numbers stand for hits; n = inactive; u = inconclusive; x = not tested or not shown. This is a sample that favours compounds with a hit; in the whole collection about 7.6% have one here. Unless noted, calls come from the whole dose curve; as a rule, active = well fitted curve in the direction sought with a large enough effect; inconclusive = small, poorly fitted or top-dose-only effect, or another doubt; inactive = no such curve, though single readings can be large; an effect the other way counts as inactive or inconclusive.

SMILES | KB-V1 cytotox | MCF10A rereplic | SW480 rerep | KB-3-1 cytotox | KCNH2 3.1 inh | KCNH2 WT inh
CC(=O)Nc1c(Cl)c(Cl)c2c(c1Cl)C(=O)c1cc(Cl)ccc1-2 | 15µM | n | n | 21µM | x | n
COc1ccc(CNC(=O)c2cccc(S(=O)(=O)N3CCCCC3)c2)cc1OC | n | n | n | u | n | n
Cc1cc2nc(-c3ccc(SCc4ccccn4)nc3)[nH]c2cc1C | 16.4µM | u | u | n | n | n
Cc1ccc(NC(=O)c2sc3nc(N4CCOCC4)c4c(c3c2N)CC(C)(C)OC4)cc1 | n | u | n | n | n | n
C[C@@H]1C(c2ccc(F)cc2)=NN(c2ccccc2)[C@H]1C(=O)N1CCOC1=O | n | u | n | u | n | n
O=Nc1c(O)[nH]c2ccc(Cl)c(Cl)c12 | u | n | n | 0.41µM | n | n
COc1cccc(OCc2cc(C3Nc4ccccc4C(=O)N3Cc3ccco3)ccc2OC)c1 (centres undefined) | 4.1µM | n | n | n | n | n
Cc1ccc2c(c1)[C@@H]1CN(C)CC[C@@H]1N2S(=O)(=O)c1ccc(F)cc1 | n | n | n | n | n | n
O=C(Nc1ccsc1C(=O)NC1CCCCC1)c1ccccc1 | 4.6µM | n | n | n | n | n
O=S(=O)(NCc1ccco1)c1ccc(S(=O)(=O)N2CCCCC2)cc1 | 16µM | n | n | n | n | n
CSc1nc2ccc(Cl)cc2[nH]1 | n | n | n | n | n | n
COc1cc(C)c(NC(=O)Cc2ccsc2)cc1OC | n | n | n | n | n | n
Cc1cc(C(=O)CCC(=O)N(C)CC(=O)Nc2ccccc2Br)c(C)s1 | n | n | n | n | n | n
O=C(NCC1CCCO1)[C@@H]1CSC2c3ccccc3C(=O)N21 (some centres undefined) | u | n | n | n | n | n
CCCCCCCCN1C(=O)C(O)=C(C(C)=O)C1c1ccccn1 (centres undefined) | 16µM | n | n | n | n | n
Cc1ccccc1NS(=O)(=O)c1cc(C(=O)Nc2cccc([N+](=O)[O-])c2)ccc1C | 11.6µM | u | n | u | n | n
Cc1[nH]nc2c1-c1nc3ccccc3nc1C(C)(C)C2 | 18µM | u | u | u | n | n
Cc1nc2c(-c3ccccc3)c[nH]n2c(=O)c1Cc1ccccc1 | u | u | n | 12µM | n | n
COc1ccc(S(=O)(=O)Nc2cccc(-c3ccc(N4CCCC4)nn3)c2)cc1F | n | x | x | u | x | x
c1ccc(CCc2nn3c(Cn4nnc5ccccc54)nnc3s2)cc1 | n | n | n | n | n | n
Cc1ccc2c(c1)C(=O)N1[C@H]3c4cc(Cl)ccc4OC[C@@H]3[C@H](c3ccccc3)[C@]1(C)C(=O)N2 | n | 10.3µM | u | u | -83.3 | n
CCOc1ccc(S(=O)(=O)c2c(C(=O)c3ccc(CC)cc3)cnc3ccc(C)cc23)cc1 | n | x | x | n | x | x
CCN(CC(=O)Nc1cc(Cl)ccc1C)C(=O)c1oc2ccc(OC)cc2c1C | 16µM | n | n | n | n | n
O=C(CCc1nc2ccccc2c(=O)[nH]1)Nc1cc(Cl)ccc1N1CCCC1 | 14.6µM | n | n | n | n | n
COc1ccc(-c2nc3c(c4nnc(SC(C)C(=O)Nc5ccc(C)cc5)n24)COC(C)(C)C3)cc1 (centres undefined) | n | n | n | n | n | n
SMILES | KB-V1 cytotox | MCF10A rereplic | SW480 rerep | KB-3-1 cytotox | KCNH2 3.1 inh | KCNH2 WT inh
CCSC1=NSC2=NC(=O)/C(=C\c3coc4ccccc4c3=O)C(=N)N12 | n | 18µM | u | n | n | n
CC(=O)Nc1ccc(NC(=O)c2ccc(NS(=O)(=O)c3cc(C(C)(C)C)cc(C)c3C)cc2)cc1 | n | 18µM | n | n | n | n
O=C1C(Cl)=C(N2CCC(C(=O)O)CC2)C(=O)c2ccccc21 | u | u | n | n | n | n
COc1ccc(CCNC(=O)C(=O)NCc2cccs2)cc1OC | u | n | u | n | n | n
Cc1c(NC(=O)/C(C#N)=C/c2ccc(-c3cccc(Cl)c3)o2)c(=O)n(-c2ccccc2)n1C | 9.2µM | u | u | u | n | n
CCOc1ccc(CN(C(=O)c2ccccn2)c2ccc(OC)c(Cl)c2)cc1 | u | 23.1µM | u | u | n | n
Cc1nn(CC(=O)NC2CC2)c(C)c1S(=O)(=O)N(C)C | n | x | x | n | n | n
NNC(=O)c1sc(-c2ccccc2)cc1N | u | 21µM | n | n | n | n
